# Results from PubChem BioAssay AID434970 (Sanford-Burnham Center for Chemical Genomics, 2010).
# Among all 11,000 compounds or so, about 310 (2.8%) were called active. No stated cut-off is given here; in the data, active means activity change below about -85%; inactive means the rest. The entries come from a sample that favours actives as a whole.
# Test system: intestinal alkaline phosphatase [Mus musculus]
# Test: mouse intestinal phosphatase enzyme activation – biochemical, luminescence, single concentration, confirmation (AID 434970)
# Details: purified mouse IAP, CDP-Star luminescence, 30 min, at 10 µM; activation factor: measured here: IAP activation factor, stronger effect = higher value; activity change, negative = activation: stronger effect = lower value
Structure (SMILES),activation factor,"activity change, negative = activation"
COc1ccc(NC(=O)Nc2ccc3c(c2)N(C)C(=O)CS3)cc1OC,1.48,-48.4% (inactive)
Cc1ccc(NC(=O)c2ncn(CC(=O)NCC(C)c3ccccc3)n2)cc1C (stereo not given),0.995,0.5% (inactive)
COc1ccc(NC(=O)Nc2ccc3c(c2)C(=O)N([C@H](C)CO)C[C@H](C)[C@@H](CN(C)C(=O)Nc2ccc(C(F)(F)F)cc2)O3)cc1,1.69,-68.8% (inactive)
COC(=O)C1=NN(c2ccccc2)C2(S1)SC(C(C)=O)=C(C)N2c1ccccc1 (stereo not given),0.92,8% (inactive)
CCOc1ccccc1N(CC(=O)NC1CCCCC1)S(C)(=O)=O,0.972,2.85% (inactive)
O=C1c2cccc3c(N4CCCCC4)ccc(c23)C(=O)N1CCO,1.18,-17.9% (inactive)
CCc1nc2sc3c(c2c(=O)n1N)CCC3,0.913,8.65% (inactive)
O=C(Nc1scc(-c2ccccc2)c1C(=O)O)c1ccco1,0.964,3.6% (inactive)
COc1ccc(C2NCCO2)cc1OC (stereo not given),0.954,4.65% (inactive)
CSc1cccc(NC(=O)Nc2ccccc2)c1,2.1,-110% (active)
CCc1cc(Cn2nc(-c3ccccc3)cc2C(=O)NCc2ccccc2OC)on1,1.99,-99.1% (active)
FC(F)(F)c1cccc(NC(=S)NCc2ccc(Cl)cc2)c1,1.18,-18.2% (inactive)
CCCc1c(O)nc(SC2CC(=O)N(c3cc(OC)ccc3OC)C2=O)[nH]c1=O (stereo not given),1.01,-0.65% (inactive)
COc1ccc(OC)c(NC(=O)Cn2c(=O)n(CC(=O)NCc3ccco3)c(=O)c3ccccc32)c1,0.997,0.3% (inactive)
Cc1c(C(=O)Nc2ccc(Cl)cc2)c2ccccn2c1C(=O)c1ccccc1,1.02,-1.8% (inactive)
O=C(Nc1ccccc1)Nc1ccc(Br)c(Cl)c1,1.82,-82.4% (inactive)
Cc1ccc(C(=O)N2CCOCC2)cc1Cl,0.984,1.65% (inactive)
Nc1ccccc1NC(=O)c1ccccc1,1.09,-8.9% (inactive)
O=C(Nc1cccc(Cl)c1)Nc1cccc(Cl)c1,3.21,-221% (active)
OCCCn1c(-c2ccccc2)n[nH]c1=S,1.02,-1.9% (inactive)
Cc1cc(NCCCn2ccnc2)n2c(nc3ccccc32)c1C#N,1.02,-2.25% (inactive)
COc1ccccc1C(=O)NCCN1CCN(C(=O)c2ccccc2OC)CC1,1.1,-10.1% (inactive)
COc1ccc(C2=NOC(Cn3nc(-c4ccccc4)cc3C(=O)NCc3cccc(Br)c3)C2)cc1 (stereo not given),2.12,-112% (active)
CCOC(=O)c1ccc(NC(=O)Nc2ccc3c(c2)OCCO3)cc1,2.06,-106% (active)
CCS(=O)(=O)Nc1ccc(C(=O)OC)cc1,0.912,8.8% (inactive)

Structure (SMILES),activation factor,"activity change, negative = activation"
FC(F)Sc1ccc(NC(=S)NCc2ccccc2)cc1,1.27,-26.5% (inactive)
Fc1cccc(NC(=S)NCc2ccccc2Cl)c1,1.27,-27.2% (inactive)
CC[C@]12c3[nH]c4cc(CCC(=O)N(C)C)ccc4c3CCN1C(=O)[C@@H](CC(=O)NCC13CC4CC(CC(C4)C1)C3)C[C@@H]2C(=O)N1CCN(C(=O)C2CC2)CC1,1.15,-14.6% (inactive)
Cc1ccc(Cl)cc1NC(=S)NCCCSC1CCCCC1,1.29,-28.8% (inactive)
Cc1cc(C)cc(NC(=S)NCCN(C2CCCCC2)C2CCCC2)c1,1.28,-28.3% (inactive)
COc1cc(NC(=O)NCC2CCN(Cc3ccccc3F)CC2)cc(OC)c1,2.67,-167% (active)
CCCN1C(=O)c2ccc(C(=O)NC3CCCCC3)cc2C1=O,1.07,-6.9% (inactive)
O=C1OCCN1C(=O)[C@H]1[C@H](c2ccc([N+](=O)[O-])cc2)C(c2ccccc2)=NN1c1ccc(Br)cc1,0.908,9.2% (inactive)
Cc1ccc(C(=O)NC(Cc2cccc(C(F)(F)F)c2)C(=O)O)cc1 (stereo not given),1.14,-13.9% (inactive)
Cc1ccc(NCc2nnc(SCC(N)=O)n2CC2CCCO2)c(C)c1 (stereo not given),1.09,-9.4% (inactive)
O=C(c1cc(-c2cccs2)on1)N1CCN(C(c2ccccc2)c2ccccc2)CC1,0.971,2.95% (inactive)
CC(C)c1ccc(NC(=O)NC2CCN(CC(=O)Nc3cccc4ccccc34)CC2)cc1,3.72,-272% (active)
CCn1c(=O)c(C(=O)NCCN2CCCCC2)c(O)c2ccccc21,0.851,14.8% (inactive)
Fc1ccc2[nH]c3c(NCc4ccccc4)ncnc3c2c1,2.25,-125% (active)
CC(=O)N1c2ccccc2C(C)(c2ccccc2)CC1(C)C (stereo not given),0.98,2% (inactive)
CCOC(=O)c1cccc(NC(=O)Nc2cc(OC)ccc2OC)c1,1.69,-68.8% (inactive)
O=C(Cc1ccccc1)NNC(=O)Nc1cccc(Cl)c1,0.911,8.85% (inactive)
O=C(OCC1OC2C(Oc3nc(=O)ccn32)C1O)c1ccccc1 (stereo not given),1.02,-1.5% (inactive)
C=CCNC(=O)/C(=C/c1ccco1)NC(=O)c1ccc(Br)o1,0.906,9.4% (inactive)
O=C(NCC1CCN(Cc2ccccc2F)CC1)Nc1cccc(Br)c1,2.05,-105% (active)
COc1cc2oc(=O)cc(-c3ccc(-c4ccc(F)c(Cl)c4)cc3)c2c(OC)c1OC,0.913,8.7% (inactive)
Cc1cc(C)c2nc(C(F)(F)F)nc(NCCCN3CCCC3=O)c2c1,0.947,5.35% (inactive)
CCOC(=O)c1ccc(NC(=O)C2CCN(S(=O)(=O)CC)CC2)cc1,0.952,4.8% (inactive)
COc1cc(NC(=O)CCN2CCN(Cc3ccccc3)CC2)cc(OC)c1,0.978,2.15% (inactive)
O=C(C[C@H]1C[C@H](C(=O)N2CCCCC2)[C@@]2(CCc3ccccc3)c3[nH]c4cc(-c5ccco5)ccc4c3CCN2C1=O)NCc1ccco1,1.16,-16.1% (inactive)

Structure (SMILES),activation factor,"activity change, negative = activation"
O=C(Nc1cc(Cl)cc(Cl)c1)Nc1cnccn1,1.97,-96.5% (active)
O=C(CN1CCN(S(=O)(=O)c2ccc(Cl)cc2)CC1)NC(=O)NC1CCCCC1,0.929,7.05% (inactive)
COc1ccc(COC(=O)Nc2cc3c(C(F)(F)F)nn(C)c3s2)cc1,1.23,-23.1% (inactive)
CN(Cc1ccccc1)C(=O)Cn1cccc1C(=O)c1ccccc1,1.13,-13.4% (inactive)
CSc1ccccc1NC(=O)Nc1cccc(Cl)c1,1.48,-48.5% (inactive)
C[C@@H]1CN([C@H](C)CO)C(=O)c2cc(NC(=O)Nc3cccc4ccccc34)ccc2O[C@H]1CN(C)Cc1ccc(C(F)(F)F)cc1,2.2,-120% (active)
CCOC(=O)c1ccc(NC(=O)CSc2nnc(C3CCCCC3)n2C)cc1,0.933,6.7% (inactive)
CCCN(CCC)C(=O)c1ccc2c(c1)OCO2,1.05,-5.1% (inactive)
CCN(Cc1cc2ccccc2[nH]c1=O)S(=O)(=O)c1ccccc1,1.02,-1.85% (inactive)
O=C(Cc1ccccc1Cl)Nc1cccc(S(=O)(=O)N2CCCCCC2)c1,1.61,-60.6% (inactive)
O=C(Nc1ccccc1)c1ccc(S(=O)(=O)N2CCOCC2)cc1,1.01,-1.35% (inactive)
C=CCn1c(C)cc(C(=O)COC(=O)COc2ccccc2C#N)c1C,0.919,8.05% (inactive)
CSCCC(NC(=O)c1ccc(=O)n(C)n1)c1nc2ccccc2[nH]1 (stereo not given),0.931,6.9% (inactive)
COC(=O)c1ccc(NC(=S)NC2CC3CCC2C3)cc1 (stereo not given),1.56,-56% (inactive)
Cc1ccc(C)c(CN2CCC(n3nccc3NC(=O)CCCc3ccccc3)CC2)c1,2.31,-131% (active)
CCc1ccc(NC(=O)NC2CCCCCCC2)cc1,3.13,-213% (active)
COc1ccc(CNc2ncnc3c2[nH]c2ccccc23)cc1,2.71,-171% (active)
COc1ccc(Cc2nnc(NC(=O)C3CCCO3)s2)cc1OC (stereo not given),1.01,-1.15% (inactive)
CC(C)CN(C(=O)COC(=O)Cn1cnc2ccccc2c1=O)C1CCS(=O)(=O)C1 (stereo not given),0.927,7.25% (inactive)
O=C(NCCCN1CCCCC1)c1ccc2c(=O)n(CCc3ccccc3)c(=O)[nH]c2c1,0.91,9% (inactive)
COc1ccc(OC)c(NC(=O)C2C3CCC(C3=C(C)C)C2C(=O)O)c1 (stereo not given),0.891,10.9% (inactive)
O=c1[nH]c2ccc(S(=O)(=O)Nc3ccc(-c4nnc5n4CCCCC5)cc3)cc2o1,0.87,13% (inactive)
CC(C)C(=O)Nc1cccc(C(=O)Nc2ccc3c(c2)OCO3)c1,0.972,2.8% (inactive)
O=C1CCCCCN1Cc1nnc(SCc2nc3ccccc3s2)n1-c1ccccn1,0.923,7.7% (inactive)
CC(C)CC(c1nnnn1Cc1cccs1)N1CCN(c2nc3ccccc3s2)CC1 (stereo not given),0.985,1.5% (inactive)
